Compound activity deposited in PubChem BioAssay by The Scripps Research Institute Molecular Screening Center.
Fam108B inh: mouse Fam108B serine hydrolase inhibitors, primary screen, counter-screen for RBBP9 inhibitor project, biochemical, fluorescence polarization; recombinant Fam108B, FP-Rh probe fluorescence polarization; inhibition, % at 9.51 µM; 0.33% of 300,000 active;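 active = inhibition above the screen mean inhibition plus 3 SD, computed separately per campaign, cut at about 18% in these data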;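 also: inhibitors lower polarization as less probe binds the enzyme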
PME-1 primary: PME-1 inhibitors via competitive probe labeling, primary screen, biochemical, fluorescence polarization, FP-Rh probe, HTS. Protein phosphatase methylesterase 1 (Homo sapiens), Q9Y570. recombinant PME-1. inhibition, % at 5.9 µM. 0.53% of 320,000 active;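 active = inhibition above the campaign mean of all compounds plus 3 SD, cut at about 26% in these data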;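 also: competitive labeling of PME-1 active site by serine hydrolase directed probe; 0% = PME-1 with DMSO and 100% = wells lacking PME-1 enzyme; inhibitors block probe labeling so polarization falls and inhibition rises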
Target sequence (Q9Y570 whole entry, looked up): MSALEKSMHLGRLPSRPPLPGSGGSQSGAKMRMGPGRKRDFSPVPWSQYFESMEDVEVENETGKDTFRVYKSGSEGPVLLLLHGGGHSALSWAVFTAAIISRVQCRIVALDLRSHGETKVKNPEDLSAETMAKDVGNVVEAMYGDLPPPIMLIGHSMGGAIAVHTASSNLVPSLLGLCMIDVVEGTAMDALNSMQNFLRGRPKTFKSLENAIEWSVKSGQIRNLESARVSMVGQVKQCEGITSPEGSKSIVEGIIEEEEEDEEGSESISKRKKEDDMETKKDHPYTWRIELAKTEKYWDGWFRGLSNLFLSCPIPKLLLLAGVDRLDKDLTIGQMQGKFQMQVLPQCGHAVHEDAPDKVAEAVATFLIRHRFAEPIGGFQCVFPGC
PAFAH2 inh: PAFAH2 enzyme inhibitors, primary screen, biochemical, fluorescence polarization, human. Platelet-activating factor acetylhydrolase 2, cytoplasmic (Homo sapiens), Q99487. recombinant PAFAH2, FP-rhodamine activity probe. inhibition, % at 3.39 µM. 0.99% of 340,000 active;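 active = inhibition above the mean over all tested compounds plus 3 SD, cut at about 30% in these data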;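 also: inhibitors block probe labeling of enzyme so polarization drops; 0% = enzyme with DMSO and 100% = wells lacking PAFAH2 protein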
PAFAH1B2 inh: PAFAH1B2 enzyme inhibitors, primary screen, biochemical, fluorescence polarization, human. Platelet-activating factor acetylhydrolase IB subunit alpha2 (Homo sapiens), P68402. recombinant PAFAH1B2, FP-rhodamine activity probe. inhibition, % at 3.39 µM. 1.2% of 340,000 active. AID 492953, 2010;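 active = inhibition above the mean of all tested compounds plus 3 SD, cut at about 24% in these data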;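 also: 0% = enzyme with DMSO and 100% = wells lacking PAFAH1B2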
PAFAH1B3 inh: PAFAH1B3 enzyme inhibitors, primary screen, biochemical, fluorescence polarization, human; recombinant PAFAH1B3, FP-rhodamine probe; inhibition, % at 3.39 µM; Platelet-activating factor acetylhydrolase IB subunit alpha1 (Homo sapiens), Q15102; 0.28% of 340,000 active;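 active = inhibition above the screen-wide average of all tested compounds plus 3 SD, cut at about 25% in these data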;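 also: 0% = enzyme with DMSO only and 100% = wells lacking PAFAH1B3 protein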
Target sequence (Q15102 whole entry, looked up): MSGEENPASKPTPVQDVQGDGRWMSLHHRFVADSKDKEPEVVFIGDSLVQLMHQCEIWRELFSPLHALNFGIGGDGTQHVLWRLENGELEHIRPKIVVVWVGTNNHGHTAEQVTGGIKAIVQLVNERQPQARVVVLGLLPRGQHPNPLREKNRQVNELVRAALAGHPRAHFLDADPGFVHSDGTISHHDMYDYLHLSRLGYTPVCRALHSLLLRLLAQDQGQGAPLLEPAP
pPAFAH FP inh: pPAFAH enzyme inhibitors, primary screen, biochemical, fluorescence polarization, human. recombinant pPAFAH, FP-rhodamine probe fluorescence polarization. 1.5% of 330,000 active. inhibition, % at 3.39 µM. Platelet-activating factor acetylhydrolase (Homo sapiens), Q13093. AID 463082, 2010;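 active = inhibition above the mean inhibition across the screen plus 3 SD, cut at about 25% in these data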;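 also: inhibitors block binding of the rhodamine activity-based probe so polarization drops; 0% = enzyme with DMSO and 100% = wells lacking pPAFAH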
An asterisk follows results filed as active; / = no result shown. Compounds with a hit are over-represented: about 2.9% of the library has one in this group of screens.

SMILES	Fam108B inh	PME-1 primary	PAFAH2 inh	PAFAH1B2 inh	PAFAH1B3 inh	pPAFAH FP inh
COc1ccccc1/C=c1\sc2nc(-c3ccco3)nn2c1=O	2	-8	17	6	3	25*
Oc1c(Br)cc(Br)cc1CNc1nccs1	/	/	6	5	4	/
O=C(Nc1cc(S(=O)(=O)N2CCCCCC2)ccc1OCC(F)(F)F)c1cnccn1	/	3	4	1	0	-2
O=C(NCCS(=O)(=O)c1ccc(Br)cc1)c1ccc(Cl)cc1	-1	7	5	28*	-2	5
Cc1ccc(NC2=C(Cl)C(=O)c3ccccc3C2=O)cc1	10	21	9	9	16	6
COc1ccc(OC)c(/C=C2\SC(N3CCCC(C)C3)=NC2=O)c1 (stereo not given)	0	2	-3	1	17	27*
CCOC(=O)N1CCC(N2C(=O)c3ccccc3C2Nc2ccc(S(=O)(=O)N3CCCCC3)cc2)CC1 (stereo not given)	-1	15	/	/	/	17
Cc1ccc(NS(=O)(=O)c2cccc(C(=O)Nc3cc(C)on3)c2)cc1	-2	4	-5	3	3	33*
Nc1ccc2c(c1)C(=NO)c1ccccc1-2	/	/	4	0	10	/
CN(Cc1ccccc1)C(=O)COC(=O)COc1ccc(Cl)cc1	/	/	3	8	3	24
O=C(NCCCO)Nc1ccc2nc(-c3ccco3)c(-c3ccco3)nc2c1	52*	9	/	/	/	62*
Cc1cc(Cl)ccc1OCCCC(=O)N1CCN(S(=O)(=O)c2ccccc2)CC1	-2	7	8	2	0	6
CCOc1ccccc1CNCc1ccc(C(=O)O)cc1	1	1	-2	-4	6	-6
CCN(CC)c1ccc(NC(=S)Nc2ccc(F)cc2)cc1	/	/	6	8	7	/
CCN(CC(=O)NCc1ccc(Cl)cc1)C(=O)CSc1ccc(Br)cc1	-1	4	11	26*	3	9
CC1CCCN(CC(=O)Nc2ccc(S(=O)(=O)NC3CCCCC3)cc2)C1 (stereo not given)	-4	-2	-3	6	0	28*
CCCCCCCc1nc2c(=O)n(C)c3ccccc3c2o1	1	-2	5	1	4	31*
Cc1ccsc1C(=O)OCC(=O)NC1CCCC(C)C1C (stereo not given)	/	/	85*	5	6	32*
O=C(Cn1c(O)c(/C=C2\C=Nc3ccccc32)sc1=O)N1CCOCC1	-8	9	-3	4	1	5
CC1CCCC(NC(=O)COC(=O)CCC2CCCC2)C1C (stereo not given)	-2	2	-6	2	-4	28*
Cc1nc2ccccn2c1-c1csc(Nc2cccc(O)c2)n1	/	/	9	6	6	/
O=C(N/N=C/c1ccc([N+](=O)[O-])o1)c1ccccc1NS(=O)(=O)c1cccs1	4	7	6	6	5	34*
O=S(=O)(Nc1ccc(-c2cn3ccccc3n2)cc1)c1ccccc1	-2	-4	1	-4	5	18
COc1cc(O)c(C(C)=O)c(CC(=O)O)c1	2	2	6	8	17	10
CCC(C)Nc1nc(-c2ccc3c(c2)NC(=O)CO3)cs1 (stereo not given)	1	0	3	0	1	25*
SMILES	Fam108B inh	PME-1 primary	PAFAH2 inh	PAFAH1B2 inh	PAFAH1B3 inh	pPAFAH FP inh
O=C(Nc1ccc(Cc2ccncc2)cc1)c1ccc(S(=O)(=O)N2CCCC2)cc1	/	/	-1	1	3	/
O=C(NCc1ccco1)c1c2c(nc3ccccc13)CCC2	6	-3	15	4	6	27*
COc1ccc(O)c(/C=N/Nc2nc(C)cc(-c3ccccc3)n2)c1	6	36*	8	4	16	17
COc1ccc(-c2n[nH]c(=S)n2-c2ccc(C)cc2C)cc1	2	2	5	5	3	3
Oc1ccc(/C=N/Nc2ccnc3cc(Cl)ccc23)c(O)c1	4	27*	-5	8	17	3
CCc1ccc(C(=O)/C=C/c2ccc([N+](=O)[O-])o2)cc1	16	-3	1	1	0	27*
O=C(O)CC1(CC(=O)N2CCC(C(=O)O)CC2)CCCC1	0	-4	-3	3	8	2
CCOc1ccc(/C=N/Nc2cc(N3CCOCC3)nc(C)n2)c(O)c1	10	30*	8	6	3	4
COc1ccccc1-c1sc2ccccc2c1-c1ccc2c(c1)OCCO2	/	-8	-8	3	1	1
O=C(COC(=O)/C=C/c1cccs1)NC(=O)Cc1ccccc1	2	-9	6	2	10	5
CCN(CC)c1ccc(N=Cc2ccccc2[N+](=O)[O-])cc1	7	5	4	0	10	33*
CCOc1ccc(CCNC(=O)CCS(=O)(=O)c2ccc(OC)cc2)cc1OCC	0	-5	0	0	-2	34*
O=C(COC(=O)c1ccc(O)cc1)c1ccc2c(c1)OCCO2	/	/	14	3	0	/
CCNC(=S)Nc1cccc([N+](=O)[O-])c1	11	-1	/	/	/	1
CC(=O)O/N=C1\C(=O)N(Cc2ccc(C)cc2)c2ccccc21	/	/	-14	-2	-11	/
Cc1ccccc1Nc1nc(N)nc(COC(=O)CCNS(=O)(=O)c2ccccc2)n1	9	-1	5	3	-2	28*
CC(C)(C)c1ccc(OCC(=O)NNC(=S)NC(=O)c2ccccc2[N+](=O)[O-])c(Br)c1	3	2	12	39*	6	29*
